High-throughput results: PubChem, Sanford-Burnham Center for Chemical Genomics
ER stress death = protection against thapsigargin ER stress killing – CSM14.1 cells, ATP luminescence, primary screen; 48,000 tested, 0.33% active; CSM14.1 thapsigargin ER stress survival; relative survival (cellular ATP), % at 15 µg/mL (by protocol);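 active means survival measured by cellular ATP above 50% at 15 µg/ml in the first screen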;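 further: cell death triggered by about 15 µM thapsigargin; ATP read 24 h after thapsigargin was added; plate controls were thapsigargin with DMSO for no effect and DMSO without thapsigargin for full effect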
Numbers without * were called inactive. Shown is part of a subset that was picked to be rich in hits.

SMILES | ER stress death
Cc1[nH]c2ccc(S(=O)(=O)O)cc2c1CCN | 4.2
CN1C(=O)C(=Cc2cccc(OCCOc3ccc([N+](=O)[O-])cc3)c2)C(=O)N(C)C1=O | 3.3
CCCNC(=O)C1CN1Cc1ccc(OC)cc1 (configuration not stated) | 7.4
Cc1cc(-c2ccc(C=C3C(=O)NC(=S)NC3=O)o2)c(C)c([N+](=O)[O-])c1 | 13.9
COc1ccc(CN2CCN(C(=O)COc3ccc(Cl)cc3)CC2)cc1OCc1ccccc1 | 69.2*
